This passage reports inhibition results from PubChem BioAssay AID2322 (Broad Institute, 2010).

Structures are written as SMILES. In all, about 27,000 compounds went through this assay and about 120 (0.44%) were called active. For the sample, actives were picked, then their nearest neighbours and some compounds at random. Unmarked numbers belong to inactive results. No stated cut-off is given here; in the data, active means inhibition above about 20%; inconclusive means no clear call, values can overlap the other calls; inactive means below that.

This assay deals with Serine/threonine-protein kinase 33 (Homo sapiens) (UniProt Q9BYT3). Put plainly: STK33 kinase inhibitors, primary screen, biochemical, luminescence, ADP-Glo, MBP substrate (AID 2322). Particulars: at 12.5 µM, active compounds read high.
Serine/threonine-protein kinase 33 (Homo sapiens), sequence (Q9BYT3 whole entry, looked up): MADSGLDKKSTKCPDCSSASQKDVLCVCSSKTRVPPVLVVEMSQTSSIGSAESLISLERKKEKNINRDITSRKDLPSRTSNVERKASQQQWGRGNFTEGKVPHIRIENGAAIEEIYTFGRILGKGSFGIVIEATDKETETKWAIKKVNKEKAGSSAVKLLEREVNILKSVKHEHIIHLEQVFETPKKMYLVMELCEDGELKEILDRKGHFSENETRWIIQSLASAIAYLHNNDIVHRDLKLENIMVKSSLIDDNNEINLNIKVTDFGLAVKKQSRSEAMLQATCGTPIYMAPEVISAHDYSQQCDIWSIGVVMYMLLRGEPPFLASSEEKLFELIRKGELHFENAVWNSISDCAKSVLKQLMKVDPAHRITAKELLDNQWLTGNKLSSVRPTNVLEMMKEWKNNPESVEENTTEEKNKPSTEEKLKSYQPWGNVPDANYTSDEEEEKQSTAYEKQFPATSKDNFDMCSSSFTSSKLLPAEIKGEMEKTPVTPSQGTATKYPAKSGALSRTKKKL
For `COc1cccc(NC(=O)N(C)C[C@@H]2OCc3cn(nn3)CCCC(=O)N([C@@H](C)CO)C[C@H]2C)c1`, the inhibition was -4.73%.
The value for `COc1cc2c(cc1NC(=O)CN(C)S(=O)(=O)c1ccc(Br)cc1)oc1ccccc12` was -2.44%.
As for `CN(CC(=O)Nc1ccc(Br)cc1)S(=O)(=O)c1ccc2ccccc2c1`, the figure is -0.268%; as for `Cc1ccc(-n2c(SCC(=O)Nc3ccc(F)c(F)c3)nnc2-c2cnccn2)cc1`, -2.72%.
As for `O=C(CSc1nc2ccc(NC(=O)c3ccccc3Cl)cc2s1)Nc1ccc(F)cc1`, the figure is 0.13%; as for `CCn1c(SCC(=O)Nc2ccc3c(c2)OCCO3)nnc1-c1ccncc1`, 0.907%.
On to `COc1ccc(N(C(C)C(=O)Nc2cccc(Br)c2)S(C)(=O)=O)cc1` (stereo not given), for which the inhibition is -0.0651%.
As for `COc1ccc(NC(=O)CSc2nncc3ccccc23)c([N+](=O)[O-])c1`, the figure is -3.11%; as for `Cc1ccc2oc3c(c(=O)c2c1)C(c1ccc([N+](=O)[O-])cc1)N(CCCN1CCOCC1)C3=O` (stereo not given), -0.738%; as for `C[C@@H]1CN([C@@H](C)CO)C(=O)Cc2cc(NC(=O)Nc3ccc4c(c3)OCO4)ccc2O[C@@H]1CN(C)CC1CCCCC1`, 1.59%.
As for `CN1CCN(S(=O)(=O)c2ccc(NC(=O)C3CC=CCC3C(=O)O)cc2)CC1` (stereo not given), the figure is -6.02%.
On to `Cn1c(=O)c2c(nc(SCC(=O)NC(C)(C)C)n2Cc2ccccc2F)n(C)c1=O`, for which the inhibition was -1.84%.
On to `CCn1c(SCC(=O)c2ccc(OC)cc2)nnc1-c1ccccc1F`, for which the inhibition was -0.529%.
As for `Cc1ccc(CN(C)C[C@H]2OCc3cn(nn3)CCCC(=O)N([C@@H](C)CO)C[C@H]2C)cc1`, the figure is 3.49%; as for `O=C(NCc1ccccn1)c1ccccc1C(=O)c1ccccc1`, -3.58%; as for `O=C1c2c(O)cc(O)cc2O[C@@H](c2ccc(O)cc2)[C@@H]1c1c(O)cc(O)c2c(=O)cc(-c3ccc(O)cc3)oc12`, 6.09%.
`C=CCn1c(SCc2nc3ccccc3[nH]2)nnc1-c1cccc(C)c1`: the inhibition is -1.59%.
Turning to `CCOC(=O)C(C)Sc1ncnc2c1sc1nc(N3CCOCC3)c3c(c12)CC(C)(C)OC3` (stereo not given), the inhibition was -0.767%.
The value for `c1ccc(Cn2c3ccccc3c3nnc(SCc4ccc5nonc5c4)nc32)cc1` was 2.04%.
As for `O=C(CCn1nc(-c2ccccc2)c2ccccc2c1=O)Nc1cccc(Br)c1`, the figure is 8.57%; as for `COc1ccc(NC(=O)CSc2nnc(-c3ccc(Br)cc3)n2C)cc1`, -2.11%; as for `O=C(O)CCCC(=O)Nc1ccc(F)cc1`, -2.71%.
`COc1ccc(N(CC(=O)Nc2ccc(F)c(F)c2)S(C)(=O)=O)cc1OC`: the inhibition was 0.788%.
As for `C[C@H]1CN([C@@H](C)CO)C(=O)c2cc(NC(=O)Cc3cn(C)c4ccccc34)ccc2O[C@H]1CN(C)CC1CCCCC1`, the figure is 0.289%; as for `Cc1noc(C)c1S(=O)(=O)Nc1ccc2c(c1)CC(=O)N([C@H](C)CO)C[C@@H](C)[C@@H](CN(C)Cc1ccc(C(=O)O)cc1)O2`, 0.587%.
Consider `C[C@@H]1CN([C@H](C)CO)C(=O)Cc2cc(NS(C)(=O)=O)ccc2O[C@@H]1CN(C)C(=O)Nc1ccc2c(c1)OCO2`, for which the inhibition was 1.61%.
The value for `COC(=O)c1ccc(NC(=O)CN(c2ccc(C)c(Cl)c2)S(C)(=O)=O)cc1` was -2.86%.
The value for `COC(=O)c1c(NC(=S)Nc2ccc(OC)cc2[N+](=O)[O-])sc2c1CCC(C)C2` (stereo not given) was -1.18%; that for `O=C(NCCCn1ccnc1)c1cc2c(s1)CCCC2` was -4.73%.
Consider `COc1cc(/C=C2\Oc3cc(O)cc(O)c3C2=O)ccc1O`, for which the inhibition is 80.7% (active).
Regarding `Cc1ccc(N(CC(=O)Nc2ccccc2Sc2ccccc2)S(C)(=O)=O)c(C)c1`, the inhibition was -1.72%.
With `Cc1ccc2nc(-c3ccncc3)cc(C(=O)NCc3ccccn3)c2c1`, the inhibition was -5.08%.
For the molecule `O=c1[nH]nc(-c2ccc(NCc3cccnc3)c([N+](=O)[O-])c2)c2ccccc12`, the inhibition was 0.832%.
Consider `Cc1ccc(S(=O)(=O)N(C)C[C@H]2Oc3ccc(NC(=O)Nc4cccc5ccccc45)cc3CC(=O)N([C@H](C)CO)C[C@H]2C)cc1`, for which the inhibition is 5.7%.
The value for `C[C@@H]1CN([C@@H](C)CO)C(=O)CCCn2cc(nn2)CO[C@@H]1CN(C)S(=O)(=O)c1cccc(F)c1` was -2.04%.
For `CC(C)=CCCC(C)(O)C(O)Cc1cc(C(=O)O)cc(CC=C(C)C)c1O` (stereo not given), the inhibition was -4.79%.
The value for `C[C@H](CO)N1C[C@H](C)[C@H](CN(C)S(=O)(=O)c2cccc(F)c2)OCc2cnnn2CCCC1=O` was 1.75%; that for `Cc1ccc(NC(=O)CCCN2C(=O)c3ccccc3C2=O)cc1` was 0.883%; that for `COC(=O)c1c(-c2cccnc2)csc1NC(=O)c1cc(-c2ccc(C)o2)nc2ccccc12` was 9.69%.
As for `COc1ccc(N(CC(=O)Nc2cc(C)ccc2OC)S(C)(=O)=O)cc1Cl`, the inhibition is -2.26%.
`COc1cc(Cl)c(C)cc1NC(=O)CSc1nnnn1-c1ccccc1`: the inhibition was -5.72%.
On to `COc1cc(-c2nc3ccccc3s2)ccc1OCC(=O)Nc1ccc(C)cc1`, for which the inhibition was 1.24%.
In the case of `Cc1cccc(NC(=O)CSc2nnc3c4ccccc4nc(-c4ccccc4)n23)c1`, the inhibition is -2.64%.
Turning to `CC(C)(C)c1ccc(OCC(=O)NCc2ccccn2)c(Br)c1`, the inhibition was -6.11%.
The value for `O=C(c1cc([N+](=O)[O-])ccc1NCc1cccnc1)N1CCOCC1` was 0.472%; that for `Cc1ccc(S(=O)(=O)N(C)CC(=O)Nc2cccc(F)c2)cc1` was -1.04%.
The value for `Cc1ccc([N+](=O)[O-])cc1NC(=O)CSc1nnc(-c2ccncc2)n1C` was -0.493%.
The value for `COc1ccc(-c2nnc(SCC(=O)O)n2-c2ccccc2)cc1OC` was 0.684%.
`CCc1ccccc1NC(=O)COc1cc(O)c2c(=O)cc(-c3ccccc3)oc2c1`: the inhibition is 6.95%.
For the molecule `CC(=O)OC[C@H]1O[C@@H](Oc2c(-c3ccc(O)c(O)c3)oc3cc(O)cc(O)c3c2=O)[C@H](O)[C@@H](O)[C@@H]1O`, the inhibition is 6.14%.
